# Bioassay records as filed in PubChem BioAssay.
# ELG1 genotoxic – qHTS screen for small molecules that induce genotoxicity in human embryonic kidney (HEK293T) cells expressing luciferase-tagged ELG1. AID 504466, 2011. Potency, µM (titrated, usually from 46 µM), most hits filed as activators. 330,000 tested, 1.3% active. HEK293T ELG1-luciferase reporter, luminescence, 16 h; note: nearly all actives have a fitted effect of over 60% in size
#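 Screening used a luciferase reporter fused to human ELG1 in HEK293T cells. Luminescence was read on a CCD plate imager after 16 hr exposure and 30 min ONE-Glo incubation.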
# SMN2 splice up – qHTS Assay for Enhancers of SMN2 Splice Variant Expression | HEK293 SMN2-luciferase splicing reporter, luminescence, 30-36 h | Potency, µM (highest dose often 46.1 µM), usual class: activators | 210,000 tested, 2.8% active; note: nearly all actives have a fitted effect of over 55% in size
#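 HEK293 cells carry an SMN2 […]–luciferase reporter in which exon 7 inclusion puts luciferase in frame. Cells were plated 10-12 h before compound addition, then incubated 30-36 h at 37C. ONE-Glo luminescence was read; sodium butyrate at 4.5 mM final served as control.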
# NPC1 prom act – qHTS Assay for NPC1 Promoter Activators. Potency, µM (titrated, usually from 9.22 µM), actives largely listed as activators. Huh7 NPC1 promoter luciferase reporter, 24 h. 320,000 tested, 2.4% active; note: nearly all actives have a fitted effect of over 60% in size
#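 Compounds in DMSO were transferred onto Huh7 NPC1-luciferase reporter cells pre-incubated 2 h; after 24 h at 37 °C, Amplite reagent was dispensed and luminescence recorded 10 min later.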
# Rab9 promoter act – qHTS Assay for Rab9 Promoter Activators. Potency, µM (highest dose often 9.22 µM), most hits filed as activators. Huh7 Rab9 promoter-luciferase reporter, luminescence, 24 h. AID 485297, 2010. 320,000 tested, 2.8% active; note: nearly all actives have a fitted effect of over 60% in size
#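 Luciferase signal after 10 min detection reagent at ambient indicates Rab9 promoter upregulation; stably transfected Huh7 cells were treated 24 h with compound in DMSO at 37 °C, 5% CO2.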
# FLuc counter – qHTS profiling assay for firefly luciferase inhibitor/activator using purifed enzyme and Km concentrations of substrates (counterscreen for miR-21 project). Luciferin 4-monooxygenase (Photinus pyralis), P08659. purified FLuc, Km substrates, luminescence inhibition. Potency, µM (titrated, usually from 57.5 µM), usual class: inhibitors. 360,000 tested, 6.9% active. AID 588342, 2011; note: nearly all actives have a fitted effect of over 55% in size
# Target sequence (P08659 whole entry, looked up): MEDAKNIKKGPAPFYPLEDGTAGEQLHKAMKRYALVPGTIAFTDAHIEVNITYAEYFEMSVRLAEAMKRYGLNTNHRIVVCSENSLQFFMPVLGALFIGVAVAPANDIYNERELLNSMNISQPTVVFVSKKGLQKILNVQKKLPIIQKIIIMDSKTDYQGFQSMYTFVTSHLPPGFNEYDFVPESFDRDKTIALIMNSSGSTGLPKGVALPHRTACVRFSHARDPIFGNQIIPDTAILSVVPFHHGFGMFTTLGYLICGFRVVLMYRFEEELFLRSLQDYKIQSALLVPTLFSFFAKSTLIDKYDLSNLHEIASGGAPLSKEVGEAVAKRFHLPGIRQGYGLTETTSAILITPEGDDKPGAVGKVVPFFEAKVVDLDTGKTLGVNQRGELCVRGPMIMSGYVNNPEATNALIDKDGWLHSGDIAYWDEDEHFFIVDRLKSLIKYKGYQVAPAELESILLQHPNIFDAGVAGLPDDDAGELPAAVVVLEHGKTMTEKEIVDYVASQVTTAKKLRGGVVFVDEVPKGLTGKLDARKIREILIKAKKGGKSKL
#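 Biochemical qHTS of compounds, final roughly 60 µM downward over six points, against 10 nM purified firefly luciferase using Km concentrations of substrates (10 uM D-luciferin, 10 uM ATP) in Tris acetate pH 7.5 buffer; luminescence output.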
# KinaseGlo FLuc – Counterscreen for Luciferase (Kinase-Glo TM) Inhibition | Luciferin 4-monooxygenase (Photuris pensylvanica), Q27757 | Kinase-Glo luciferase, ATP luminescence, 8 min | Potency, µM (doses to about 38.3 µM), most hits filed as inhibitors | 200,000 tested, 0.28% active; note: nearly all actives have a fitted effect of over 60% in size
#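 Luminescence was the read-out, taken after 8-minute incubation at ambient temperature. Luciferase turned over luciferin with 10 uM ATP in imidazole pH 7.2 buffer containing KCl, MgCl2, Tween 20 and BSA.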
# Numbers stand for hits; - = inactive; ? = inconclusive; . = no result shown. Sampled rows, rich in hits. Any-hit rate of the full collection: about 7.5%. Calls come from the whole dose curve; as a rule, active = well fitted curve in the direction sought with a large enough effect; inconclusive = small, poorly fitted or top-dose-only effect, or another doubt; inactive = no such curve, though single readings can be large; an effect the other way counts as inactive or inconclusive.
SMILES,ELG1 genotoxic,SMN2 splice up,NPC1 prom act,Rab9 promoter act,FLuc counter,KinaseGlo FLuc
COCc1cc(C)nc2sc3c(c12)NC(c1ccccc1C(=O)O)N(c1cccc(C(F)(F)F)c1)C3=O (stereo not drawn),.,-,.,.,?,.
C/C(=N\NC(=O)c1ccccc1)c1ccc(-n2ccnc2)cc1,-,.,-,-,-,.
CCCCc1nn2c(=O)cc(COC(=O)C3CCCCC3)nc2s1,.,.,.,.,-,.
C/C(=N/NC(=O)c1cccs1)c1ccco1,?,?,-,?,17µM,-
CC(Oc1ccccc1)C(=O)N1CCN(Cc2cc(=O)n3nc(-c4ccccc4Cl)sc3n2)CC1 (stereo not drawn),.,.,.,.,-,.
O=[N+]([O-])c1ccc2cn(-c3ccccc3)nc2c1,?,18µM,?,2µM,9.5µM,-
CCCS(=O)(=O)Nc1cc2c(cc1NCc1ccccc1)n(C)c(=O)n2C,.,5.62µM,.,.,?,.
COc1ccc(/C(N)=N/OC(=O)Cc2cccs2)cc1,?,?,?,3.2µM,12µM,-
Cc1sc2c(c1C)c(=O)n(-c1cccc(C(F)(F)F)c1)c(=O)n2Cc1ccccc1C#N,.,-,.,.,-,.
COc1ccc(-c2cc(=O)c3cc(OC)ccc3[nH]2)cc1,9.2µM,2.51µM,3.55µM,1.41µM,3.38µM,?
COC(=O)c1ccc(C(/C=C/[C@@H](C)C(=O)N(C)C)NC(=O)OCc2ccccc2)cc1 (stereo partly drawn),.,-,.,.,.,-
Cc1ccc(CN(C)C(=O)c2cc(COc3ccc(F)cc3Cl)on2)o1,-,.,-,-,21.3µM,-
COc1cccc(N(C(=O)c2csnn2)C(C(=O)NC2CCCC2)c2ccccc2)c1 (stereo not drawn),-,.,-,-,-,.
Cc1ccc2cc(-c3noc(C(C)(C)C)n3)c(=O)[nH]c2c1,-,-,-,-,-,-
COc1ccc(CCNC(=O)c2c(C)oc3ncn(C)c(=O)c23)c(OC)c1,.,.,.,.,-,.
CC(=O)c1sc(N/N=C/c2cccc(O)c2)nc1C,?,.,-,?,9.5µM,.
C=CCn1c(COc2ccc3c(c2)CCCC3)nnc1SCC(=O)Nc1cccc(SC)c1,-,-,-,-,13µM,-
Cc1ccc(Cn2c(=O)n(Cc3ccccc3)c(=O)c3oc4ccccc4c32)cc1,.,.,.,.,-,.
CCN(CC)C(=O)c1sc(NC(=O)c2ccncc2)c(C(=O)OC)c1C,-,-,-,-,-,-
CC(=O)Nc1ccc(C(=O)CSc2nnc3ccc4ccccc4n23)cc1,.,.,.,.,-,.
COC(=O)Cn1nnc2c(cnn2-c2ccccc2)c1=O,-,.,-,-,-,-
O=C(Nc1cccc(S(=O)(=O)NC2=NCCC2)c1)c1c(F)cccc1Cl,-,.,-,-,-,.
Nc1c(-c2ccc(Cl)cc2)cnn1-c1cccc([N+](=O)[O-])c1,-,-,-,?,15µM,-
Cc1cc(C)n(C(N)=NC(=O)c2ccc([N+](=O)[O-])cc2)n1,?,.,2.8µM,2.5µM,?,.
COc1ccc(NC(=S)N2CCCC(c3nc4ccc(C)cc4[nH]3)C2)cc1 (stereo not drawn),-,.,-,-,13µM,-
SMILES,ELG1 genotoxic,SMN2 splice up,NPC1 prom act,Rab9 promoter act,FLuc counter,KinaseGlo FLuc
Cc1nc2ccn(Cc3cccs3)c(=O)c2cc1C(=O)NCc1ccc(Br)cc1,.,.,.,.,-,.
Cc1nc(C)c(-c2ccc(SCC(=O)Nc3ccc(C)c(Cl)c3)nn2)s1,-,.,-,-,?,.
COc1cccc2cc(C(=O)N3CCc4ccccc4C3)c(=O)oc12,?,-,-,-,16.9µM,-
O=C(Nc1ccc(C(=O)N2CCOCC2)cc1)Nc1cccc2ccccc12,?,-,-,-,15.1µM,-
O=C(N/N=C/c1ccc2cccc(OCc3ccccc3)c2n1)c1ccc(Br)cc1,-,-,-,-,2.7µM,-
Cc1cc2ncc(-c3ncc(C(F)(F)F)cc3Cl)cn2n1,?,1.3µM,0.71µM,0.4µM,1.3µM,-
CCC(=O)N1c2nc(C(C)C)nn2C2(CCCCC2)[C@@H]2CCCC[C@@H]21,.,.,.,.,-,.
COc1ccc(NCC(=O)N/N=C/C=C\c2ccccc2)cc1,-,-,-,-,?,-
NC(=O)C1CCN(C(=O)c2cc(-c3ccc(Cl)cc3)nc3ccccc23)CC1,-,.,.,.,.,.
CC(C)CC(=O)Nc1ccc(Nc2ccccc2)cc1,-,-,-,-,19µM,-
OCC1CCCN(C(=S)Nc2ccc(OC(F)F)cc2)C1 (stereo not drawn),?,.,-,-,16.9µM,.
Cc1ccc(-c2noc(/C=C/c3ccccc3)n2)cc1,-,?,?,?,9.53µM,-
Oc1ccc(Cl)cc1/C=C/c1ccc2cccc(O)c2n1,?,-,-,-,21.3µM,-
Cc1cc(/C=N/n2cnnc2)c(C)n1-c1ccccc1,-,-,-,-,?,-
